# Out of some 2,300 compounds screened, about 1,100 (48%) were called active.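 Rule for the calls: active = inhibition above the mean inhibition of all tested sample wells plus 3 SD (cut at about 10% in these data); inactive = the rest.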 So high a share suggests a set chosen from earlier hits. These entries were drawn from the full list.
# Molecular target: Luciferin 4-monooxygenase (Photinus pyralis) (UniProt P08659)
# Assay: firefly luciferase inhibitors, HSP90 counter-screen, confirmation, artefact control for HSP90 inhibitor project, biochemical, luminescence, triplicate (AID 1847);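 note: 0% = DMSO with luciferase and 100% = wells lacking luciferase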
# Details: purified native firefly luciferase, at 5.9 µM, hits give high values
# Luciferin 4-monooxygenase (Photinus pyralis), sequence (P08659 whole entry, looked up): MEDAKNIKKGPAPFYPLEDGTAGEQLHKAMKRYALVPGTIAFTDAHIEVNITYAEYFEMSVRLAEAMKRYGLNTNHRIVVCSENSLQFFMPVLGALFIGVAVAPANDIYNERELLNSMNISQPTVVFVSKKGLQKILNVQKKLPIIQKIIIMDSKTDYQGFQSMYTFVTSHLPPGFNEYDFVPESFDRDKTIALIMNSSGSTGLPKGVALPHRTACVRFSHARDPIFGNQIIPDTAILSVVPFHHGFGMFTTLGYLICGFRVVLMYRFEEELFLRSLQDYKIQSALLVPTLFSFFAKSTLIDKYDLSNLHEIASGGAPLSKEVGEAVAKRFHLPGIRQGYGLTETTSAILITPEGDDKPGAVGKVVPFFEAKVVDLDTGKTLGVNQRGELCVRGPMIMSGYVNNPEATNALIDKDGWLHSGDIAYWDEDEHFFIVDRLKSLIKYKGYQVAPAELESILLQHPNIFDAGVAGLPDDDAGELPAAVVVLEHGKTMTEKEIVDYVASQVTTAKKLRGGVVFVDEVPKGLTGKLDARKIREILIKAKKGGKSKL
row,SMILES,inhibition
1,O=c1c2ccccc2nc(/C=C/c2ccco2)n1-c1ccccc1O,4.47% (inactive)
2,COc1cccc(-c2nc3ccc(N4CCN(C)CC4)cc3[nH]2)c1,38.9% (active)

# From PubChem BioAssay AID1847 (The Scripps Research Institute Molecular Screening Center, 2009)
